Source: the supplement of paper PMC8975748
Structures can show the parent of a compound that is named as a salt.

These molecules were tested on Saccharomyces cerevisiae BY4741 SeMeCo community (assay: z-score of subpopulation abundance vs DMSO median, subpopulation auxotrophic for LUM; higher = larger share of this subpopulation than in DMSO controls). Conditions: 10 µM; 24 h; SM minimal medium; subpopulation (auxotrophy): LUM.
Experimental: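 Fluorescent four-plasmid SeMeCo (self-establishing metabolically cooperating S. cerevisiae BY4741 community; plasmids pH-mRuby2, pL-mWasabi, pU-eCFP, pM-TagRFP657) was grown 24 h in minimal SM medium with each Selleck FDA-approved drug at 10 µM in 384-well plates. Cells were fixed and imaged by high-content confocal microscopy. For each auxotrophic subpopulation (and the prototroph), a z-score gives the deviation from the DMSO vehicle-control population median.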

In order of falling “z-score of subpopulation abundance” value:
1. C=C1CCN([C@H](C)[C@](O)(Cn2cncn2)c2ccc(F)cc2F)CC1 [Efinaconazole]  7.49
2. CC(C)c1c(C(=O)Nc2ccccc2)c(-c2ccccc2)c(-c2ccc(F)cc2)n1CC[C@@H](O)C[C@@H](O)CC(=O)O [Atorvastatin Calcium]  4.29
3. CCCCCOc1ccccc1/C(=C\SC)n1ccnc1 [Neticonazole Hydrochloride]  3.33
4. Oc1c(Cl)cc(Cl)cc1Sc1cc(Cl)cc(Cl)c1O [Bithionol]  2.62
5. OC1(c2ccc(Cl)c(C(F)(F)F)c2)CCN(CCCC(c2ccc(F)cc2)c2ccc(F)cc2)CC1 [Penfluridol]  2.56
6. C=CC[C@@H]1/C=C(\C)C[C@H](C)C[C@H](OC)[C@H]2O[C@@](O)(C(=O)C(=O)N3CCCC[C@H]3C(=O)O[C@H](/C(C)=C/[C@@H]3CC[C@@H](O)[C@H](OC)C3)[C@H](C)[C@@H](O)CC1=O)[C@H](C)C[C@@H]2OC [Tacrolimus (FK506)]  1.93
7. CC1(C)S[C@@H]2[C@H](NC(=O)[C@H](C(=O)O)c3ccsc3)C(=O)N2[C@H]1C(=O)O [Ticarcillin sodium]  1.35
8. Cc1ccc(O)c([C@H](CCN(C(C)C)C(C)C)c2ccccc2)c1 [Tolterodine tartrate]  1.3
9. CO/N=C(\C(=O)N[C@@H]1C(=O)N2C(C(=O)[O-])=C(C[N+]3(C)CCCC3)CS[C@H]12)c1csc(N)n1 [Cefepime Dihydrochloride Monohydrate]  1.06
10. N[C@@H]1CN(c2c(F)cc3c(=O)c(C(=O)O)cn([C@@H]4C[C@@H]4F)c3c2Cl)CC12CC2 [Sitafloxacin Hydrate]  0.98
11. CN[C@@H]1[C@@H](O[C@H]2O[C@H](CO)[C@@H](N)[C@H](O)[C@H]2O)OC2C[C@@H](N)[C@@H](O[C@H]3[C@H](O)[C@@H](O)[C@H](N)C[C@@H]3N)OC2[C@@H]1O (stereo not given in full) [Apramycin Sulfate]  0.97
12. C[C@]12CCC(=O)C=C1[C@@H]1C[C@@H]1[C@H]1[C@@H]3[C@@H]4C[C@@H]4[C@@]4(CCC(=O)O4)[C@@]3(C)CC[C@@H]12 [Drospirenone]  0.85
13. NC[C@@H]1O[C@H](O[C@H]2[C@@H](O)[C@H](O[C@@H]3[C@@H](O)[C@H](N)C[C@H](N)[C@H]3O[C@H]3O[C@H](CO)[C@@H](O)[C@H](O)[C@H]3N)O[C@@H]2CO)[C@H](N)[C@@H](O)[C@@H]1O [Paromomycin Sulfate]  0.8
14. COc1ccc(C(Cl)=C(c2ccc(OC)cc2)c2ccc(OC)cc2)cc1 [Chlorotrianisene]  0.76
15. OCCN1CCN(CC/C=C2/c3ccccc3Sc3ccc(C(F)(F)F)cc32)CC1 [Flupenthixol dihydrochloride]  0.65
16. COc1cc(NS(=O)(=O)c2ccc(N)cc2)ncn1 [Sulfamonomethoxine]  0.5
17. C=CCN1CCCC1CNC(=O)c1cc2nn[nH]c2cc1OC (stereo not given) [Alizapride HCl]  0.44
18. O=C(CCCN1CCN(c2ccccn2)CC1)c1ccc(F)cc1 [Azaperone]  0.38
19. C#C[C@]1(O)CC[C@H]2[C@@H]3CCc4cc(OC5CCCC5)ccc4[C@H]3CC[C@@]21C [Quinestrol]  0.36
20. CCC[C@@H]1C[C@@H](C(=O)N[C@@H]([C@H]2O[C@H](SC)[C@H](O)[C@@H](O)[C@H]2O)[C@H](C)Cl)N(C)C1 [Clindamycin HCl]  0.28
21. CCOC(=O)C1=C[C@]2(CC)CCCN3CCc4c(n1c1ccccc41)[C@@H]32 [Vinpocetine]  0.25
22. O=C(O[C@@H]1C[C@@H]2C[C@H]3C[C@H](C1)N2CC3=O)c1c[nH]c2ccccc12 [Dolasetron Mesylate]  0.21
23. CCN(CC)C(=O)C1(c2ccccc2)CC1CN (stereo not given) [Milnacipran HCl]  0.17
24. Cc1onc(-c2c(F)cccc2Cl)c1C(=O)N[C@@H]1C(=O)N2[C@@H]1SC(C)(C)[C@@H]2C(=O)O [Flucloxacillin sodium]  -0.02
25. Nc1nc2c(ncn2COC(CO)CO)c(=O)[nH]1 [Ganciclovir]  -0.04
26. COc1cccc(CCc2ccccc2OCC(CN(C)C)OC(=O)CCC(=O)O)c1 (stereo not given) [Sarpogrelate hydrochloride]  -0.21
27. CC(C)C(=O)Oc1ccc(CO)cc1[C@H](CCN(C(C)C)C(C)C)c1ccccc1 [Fesoterodine Fumarate]  -0.22
28. CCCN[C@H]1CCc2nc(N)sc2C1 [Pramipexole dihydrochloride]  -0.25
29. O=C(c1ccc(F)cc1)C1CCN(CCn2c(=O)[nH]c3ccccc3c2=O)CC1 [Ketanserin]  -0.27
30. CCc1c(C)[nH]c2c1C(=O)C(CN1CCOCC1)CC2 (stereo not given) [Molindone hydrochloride]  -0.28
31. C#C[C@]1(O)CC[C@H]2[C@@H]3CCc4cc(OC)ccc4[C@H]3CC[C@@]21C [Mestranol]  -0.31
32. CC1=C(C(=O)O)N2C(=O)[C@@H](NC(=O)[C@H](N)c3ccccc3)[C@H]2SC1 [Cephalexin]  -0.42
33. CO/N=C(\C(=O)N[C@@H]1C(=O)N2C(C(=O)O)=C(CSc3nnnn3C)CS[C@H]12)c1csc(N)n1 [Cefmenoxime hydrochloride]  -0.46
34. CC1(C)S[C@@H]2[C@H](NC(=O)Cc3ccccc3)C(=O)N2[C@H]1C(=O)O [Penicillin G Sodium]  -0.52
35. COc1cc2c(cc1OC)C(=O)C(CC1CCN(Cc3ccccc3)CC1)C2 (stereo not given) [Donepezil HCl]  -0.52
36. CN[C@@H]1[C@H](O[C@H]2[C@H](O[C@H]3[C@H](O)[C@@H](O)[C@H](NC(=N)N)[C@@H](O)[C@@H]3NC(=N)N)O[C@@H](C)[C@]2(O)CO)O[C@@H](CO)[C@H](O)[C@H]1O [Dihydrostreptomycin sulfate]  -0.71
37. Cc1nc(NC(=O)N2CCC[C@H]2C(N)=O)sc1-c1ccnc(C(C)(C)C(F)(F)F)c1 [Alpelisib (BYL719)]  -0.87
38. C=CC1=C(C(=O)O)N2C(=O)[C@@H](NC(=O)/C(=N\OCC(=O)O)c3csc(N)n3)[C@H]2SC1 [Cefixime]  -1.01
39. Cn1nnc(-c2ccc(-c3ccc(N4C[C@H](COP(=O)(O)O)OC4=O)cc3F)cn2)n1 [Tedizolid Phosphate]  -1.05
40. Nc1ccc(/N=N/c2ccccc2)c(N)n1 [Phenazopyridine HCl]  -1.8
